# Source: PubChem BioAssay
# VDR inhibitor – blocks the human vitamin D receptor | P11473 | VDR-SRC2-3 peptide fluorescence polarization, 2 h | Potency, µM, inactives show max response, negative = inhibition, usual class: inhibitors | 400,000 compounds, 0.93% hits
# Target sequence (P11473 whole entry, looked up): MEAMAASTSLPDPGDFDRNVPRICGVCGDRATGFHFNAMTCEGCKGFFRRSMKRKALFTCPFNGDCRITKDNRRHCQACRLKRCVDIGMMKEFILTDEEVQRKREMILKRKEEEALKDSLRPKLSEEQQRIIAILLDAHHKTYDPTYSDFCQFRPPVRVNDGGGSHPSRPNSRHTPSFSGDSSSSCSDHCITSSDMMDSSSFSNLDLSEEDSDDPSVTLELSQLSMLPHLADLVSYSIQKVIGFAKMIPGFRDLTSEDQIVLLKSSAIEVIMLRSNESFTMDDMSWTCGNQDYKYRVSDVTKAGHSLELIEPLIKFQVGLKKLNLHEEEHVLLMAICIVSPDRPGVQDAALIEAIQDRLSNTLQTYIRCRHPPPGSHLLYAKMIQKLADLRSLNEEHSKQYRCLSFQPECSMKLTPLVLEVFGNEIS
#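 Fluorescence polarization assay of small-molecule disruption of VDR binding to coregulator peptide SRC2-3. Compounds and controls pin-transferred, then read after 2 h incubation at ambient room temperature.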
# Sfp inh – inhibitors of Bacillus subtilis Sfp phosphopantetheinyl transferase; Q9F4F7; Biochemical Sfp PPTase activity, qHTS; Potency, µM, for inactives: largest response in the series, negative = inhibition, usual class: inhibitors; 310,000 compounds, 3.5% hits;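 note: the enzyme is Sfp with the accession as filed and its product quenches rhodamine fluorescence; 0% = enzyme reaction without inhibitor and -100% = no enzyme wells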
#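 Buffer: 50 mM Hepes-Na pH 7.6, 10 mM MgCl2, 0.01% Nonidet P-40, 0.01% BSA. Enzyme 15 nM, pre-exposed to compound 15 min; substrates then added and fluorescence change tracked over 30 min.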
# rTrxR1 inhibitor – rat TrxR1 inhibition | O89049 | recombinant rTrxR1, NADPH fluorescence consumption, selenite substrate | Potency, µM (doses to about 114 µM), without a hit: top-dose activity change, negative = inhibition, usual class: inhibitors | 390,000 compounds, 1% hits; note: nearly all actives have a fitted effect of over 65% in size
#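 Rat TrxR1 (90 nM in the dispensed reagent) was pre-reduced with 400 uM NADPH for 5 min at room temperature, then incubated with compound for 15 min. After 400 uM selenite was added, NADPH fluorescence (Ex 340/Em 450 nm) was followed for 8 min.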
# GLS inhibitor – inhibitors of human glutaminase (GLS); O94925; 410,000 compounds, 0.21% hits; Potency, µM (series often up to 45.5 µM), inactives show top-dose activity change, negative = inhibition, actives largely listed as inhibitors; GLS enzymatic activity, qHTS titration
#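 Assay buffer: 45 mM KH2PO4 pH 8.2, 0.02% Tween-20. hKGA acts on L-glutamine (1 mM solution added); product glutamate is reported by an oxidase/peroxidase Amplex Red coupling, with fluorescence taken at baseline and 30 min.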
# KAT2A inh – GCN5L2 (KAT2A) acetyltransferase inhibition; Q92830; GCN5L2 HAT assay, ThioGlo1 CoA-SH fluorescence; Potency, µM (series often up to 58.9 µM), without a hit: top-dose activity change, negative = inhibition, usual class: inhibitors; 390,000 compounds, 0.21% hits
#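 qHTS, 1536-well. 20nM enzyme, pH 7.5 HEPES/EDTA/Tween-20 buffer; 15 min compound preinc., RT. Start: 75uM H3(1-25), 70uM AcCoA, 50uM ThioGlo1. Read Ex340/Em540 at t=0 (autofluorescence flag) and t=20 min.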
# TrxR1 substrate – is turned over as a substrate by rat TrxR1; O89049; purified TrxR1 substrate turnover, NADPH consumption readout; Potency, µM (titrated, usually from 114 µM), inactives show top-dose activity change, negative = substrate turnover; 390,000 compounds, 0.01% hits; AID 588456; note: nearly all actives have a fitted effect of over 50% in size
#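 Rat TrxR1, dispensed at 90 nM, was prereduced with 400 uM NADPH (final) for 5 min at ~22 deg C, then incubated with compound 15 min before 400 uM selenite. A first-read NADPH fluorescence drop versus no-compound background flagged substrates.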
# Starred values were filed as active, the others as inactive; ? = inconclusive; . = no result given; [ ] = remark or other dose. Compounds with a hit are over-represented: about 3.8% of the library has one in this group of screens. Calls come from the whole dose curve; as a rule, active = well fitted curve in the direction sought with a large enough effect; inconclusive = small, poorly fitted or top-dose-only effect, or another doubt; inactive = no such curve, though single readings can be large; an effect the other way counts as inactive or inconclusive. Unless noted, % is set by controls: 0 for no effect and ±100 for the full control effect; potency is the fitted concentration of half-maximal effect.
SMILES,VDR inhibitor,Sfp inh,rTrxR1 inhibitor,GLS inhibitor,KAT2A inh,TrxR1 substrate
COc1ccc2c(=O)c3c(=O)n(Cc4ccco4)c(-c4ccc(C)cc4)nc3oc2c1,-23.3%,25.1µM*,?,9.3%,-19.2%,-3.5%
Nc1sc2c(c1C(=O)c1ccc(Cl)cc1)CCCC2,44.7µM*,9.7%,.,.,2.9%,.
CCOC(=O)c1[nH]c(C)c(/C(C)=N\O)c1C,-12.7%,.,33.0%,-0.3%,.,8.1%
C[C@H](CO)N1C[C@H](C)[C@@H](CN(C)S(=O)(=O)c2ccccc2)Oc2c(NS(=O)(=O)c3cccs3)cccc2C1=O,16.5%,.,-4.8%,0.9%,0.3%,-5.1%
CCCS(=O)(=O)c1c(S(=O)(=O)CCC)c2c(C)cccn2c1C(=O)OC,-0.7%,79.4µM*,25.1µM*,-1.0%,-5.1%,14.4%
COc1cccc(C2/C(=C(/O)c3ccccc3)C(=O)C(=O)N2CCCC(=O)O)c1 (stereo not drawn),-1.7%,5.0%,16.5%[57.1 µM],45.1%,-11.6%,9.9%[57.1 µM]
COc1ccc(C(=S)N2CCOCC2)cc1OC(=O)c1ccc([N+](=O)[O-])cc1,?,50.1µM*,-17.6%,-25.9%,-17.0%,?
COc1cc(OC)c(OC)cc1/C=C1\CC(C)C/C(=C\c2cc(OC)c(OC)cc2OC)C1=O (stereo not drawn),-3.5%,44.7µM*,-0.2%,-5.8%,-12.7%,-8.3%
COCCNC(=S)Nc1ccc(N2CCOCC2)c(S(=O)(=O)Nc2ccc(Cl)cc2)c1,.,.,.,14.7%,.,.
O=C(CSc1ccc(-c2ccco2)nn1)NCc1ccc(F)cc1,-13.2%,?,50.1µM*,-3.7%,-0.1%,7.2%
CC(c1ccccc1)n1cc2c(c1-c1ccccc1Br)c(=O)n(C)c(=O)n2C (stereo not drawn),0.5%,.,-2.2%,4.9%,-4.1%,-7.2%
Cn1c(N2CCOCC2)c(/C=N/OC(=O)c2cccnc2Cl)c2ccccc21,-13.7%,22.4µM*,16.5%[57.1 µM],-21.5%,-0.6%,4.8%[57.1 µM]
CN(C)S(=O)(=O)c1cccc(NC(=O)COC(=O)/C=C/c2ccc3c(c2)OCO3)c1,19.8%,17.5%,31.1%,-4.4%,-18.4%,19.3%
C=C1C(=O)OC2C1CCC(C)=C1C(=O)C3OC3(C)C12 (stereo not drawn),?,.,8.91µM*,-2.0%,.,7.4%
O=C(O)c1ccccc1N(c1ccccc1)c1ccccc1,35.5µM*,.,5.2%[57.1 µM],-11.2%,.,2.5%[57.1 µM]
Cc1ccc(CNC(=O)CSc2ccc(-c3ccco3)nn2)cc1,-1.2%,-11.3%,?,2.6%,-8.3%,-11.9%
Cc1c(C2CCN(CCc3ccccc3)CC2)noc1-c1ccc(Cl)cc1,-8.6%,3.1%,.,.,1.7%,.
O=C(NCc1ccncc1)C(=O)NCC1OCCN1S(=O)(=O)c1ccc(F)cc1 (stereo not drawn),17.3%,4.3%,5.9%,-4.5%,-0.7%,4.8%
Cc1ccc(Nc2n[nH]c(=S)s2)cc1C,.,.,.,-5.7%,.,.
CCN1/C(=C2/OC(=S)N(C)C2=O)Sc2ccccc21,-10.1%,-22.1%,27.4%,7.5%,-11.7%,9.6%
N=C(N)SCc1nc2ccccn2c1Br,-14.2%,4.4%,9.5%,-2.9%,21.4%,-1.2%
COc1ccc(C(C)(C)C)cc1NC(=S)NCCN1CCOCC1,5.8%,17.8µM*,-13.4%,1.6%,4.1%,6.3%
CCCC(=O)n1nc(-c2ccco2)nc1SCc1ccccc1,-15.8%,50.1µM*,-11.9%,1.9%,-9.8%,3.9%
CCc1ccc(NC(=S)N(CCC(C)C)C2CCN(C(C)=O)CC2)cc1,7.0%,-13.6%,11.0%,-9.8%,0.8%,3.6%
O=C(OCn1ncc(Cl)c(Cl)c1=O)c1ccccc1Cl,?,4.8%,8.91µM*,-3.0%,-1.8%,-5.9%
SMILES,VDR inhibitor,Sfp inh,rTrxR1 inhibitor,GLS inhibitor,KAT2A inh,TrxR1 substrate
COc1cccc(CNC(=O)C23CN(Cc4ccccc4)CC2C(c2ccc([N+](=O)[O-])cc2)=NO3)c1 (stereo not drawn),-18.6%,7.0%,-4.9%,2.0%,-17.3%,-5.2%
COC(=O)Cc1c(C)c2cc3c(c(C)c2oc1=O)OCN(CCc1ccccc1F)C3,9.1%,.,?,52.5%,?,432.6%
O=C(O)[C@@H](c1ccccc1)N1Cc2ccccc2C1=O,-16.1%,28.2µM*,6.0%[57.1 µM],-1.1%,-6.8%,-0.7%[57.1 µM]
O=C(CSc1nnc(-c2ccc(Cl)cc2)n1Cc1ccco1)NCc1ccc2c(c1)OCO2,-3.5%,-0.8%,-12.9%,9.2%,.,4.8%
CCN(CC)c1ccc(NC(=S)Nc2ccc(F)cc2)cc1,?,44.7µM*,15.9%[57.1 µM],11.5%,-6.4%,-6.8%
CC1=C(C(=O)Nc2ccc(C)cc2)C(c2ccco2)NC(=O)N1 (stereo not drawn),-0.5%,25.2%,8.3%,0.8%,2.1%,2.8%
CNC(=O)CSc1nnc(NC(=O)C2CC(=O)N(c3ccccc3OC)C2)s1 (stereo not drawn),-7.7%,50.1µM*,-22.9%,3.1%,0.3%,-5.6%
O=C(NCCOc1ccc(F)cc1)c1ccccc1SCc1ccccc1,-8.6%,6.3%,14.9%,-2.1%,-9.9%,-5.3%
Cc1cc(N2CCN(c3ccccc3)CC2)n2cc(-c3ccccc3)nc2n1,-1.3%,?,-3.6%,14.3%,18.2%,15.3%
OC/C=C/c1ccc(O)c(O)c1,-2.7%,0.7%,.,.,-6.2%,.
CCN(c1ccccc1)S(=O)(=O)c1cc(C(=O)OC2CCOC2=O)ccc1C (stereo not drawn),4.6%,.,16.0%,0.5%,?,1.4%
Cc1ccnc(NC(c2ccsc2)c2ccc3ccc(C)nc3c2O)c1 (stereo not drawn),39.8µM*,?,3.55µM*,19.4%,-10.6%,6.3%
CCC(CC)C(=O)NCc1ccc2c(c1)cc(C)n2C,7.9%,13.9%,3.1%[57.1 µM],0.9%,-10.1%,12.5%[57.1 µM]
CC(C)CSc1n[nH]c(=S)s1,-16.4%,35.5µM*,-16.3%[57.1 µM],6.9%,?,7.1%[57.1 µM]
CN(C(=O)c1ccno1)c1nnc(-c2cnccn2)s1,10.9%,50.1µM*,7.6%[57.1 µM],-1.3%,-0.7%,0.3%[57.1 µM]
Cc1cc(C)cc(NC(=S)N(CCN(C)C)C(C)c2cccnc2)c1 (stereo not drawn),1.8%,19.4%,6.4%[57.1 µM],-16.8%,-1.4%,4.1%[57.1 µM]
CCOC(=O)c1cnc2c(C)c(Cl)ccc2c1Nc1ccc(C)cc1C,7.1%,.,5.7%,-10.2%,-1.6%,9.6%
O=S(=O)(Nc1cc(Sc2cccc3cccnc23)c(O)c2ccccc12)c1ccc(F)cc1,22.4µM*,10µM*,22.4µM*,0.3%,-12.6%,-13.7%
